Data from paper PMC5540273 (PLoS ONE, 2017).

test system: ROCK2
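Further: kd values determined as follow-up on hits from a single-replicate KINOMEscan panel screen.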

SMILES | Kd [µM]
CC1=C(C(=O)Nc2cc3cn[nH]c3cc2F)C(c2ccc(C(F)(F)F)cc2)CC(=O)N1 (stereo not drawn) [GSK429286] | 0.0027
O=S(=O)(c1ccc(-c2ccnc3[nH]ccc23)cc1)N1CCCC1 [GSK846226] | 0.35
CSc1nn2c(=O)cc(N3CCOCC3)nc2n1Cc1cccc(C(F)(F)F)c1C [GSK2363608] | 0.082

test system: T1, RSK4(Kin.Dom.2-C-terminal)
T1 construct: gene RPS6KA6

SMILES | Kd [µM]
Fc1cc(Cl)ccc1Nc1ccnc2cc(-c3ccc(CN4CCCCC4)o3)ccc12 [GW560116] | 0.67
Fc1cc(Cl)ccc1Nc1ccnc2cc(I)ccc12 [GW551191] | 0.73
CS(=O)(=O)c1ccc(-c2c(-c3ncn[nH]3)sc(N3CCOCC3)c2C#N)cc1 | > 10

test system: SLK

SMILES | Kd [µM]
COc1cc2ncn(-c3cc(OCC4CCCO4)c(C(N)=O)s3)c2cc1OC (stereo not drawn) [GSK204607] | > 10
CN(C)CCN(C)C(=O)c1cc(-c2ccncc2)c(-c2ccc(Cl)c(O)c2)o1.Cl.Cl [SB-710397] | 3.6
Cc1ccccc1-n1cnc2c(N)ncnc21 [SKF-97510] | > 10
